Reference: PubChem BioAssay AID624331 (National Center for Advancing Translational Sciences (NCATS), 2012)
Records with an inconclusive call do not appear. The source made the active and inactive calls. Calls follow the shape of the dose curve; as a rule, active = well fitted activation curve with a large enough effect; inconclusive = small, poorly fitted or top-dose-only effect; inactive = no such curve, though single readings can be large or run the other way.

assay: qHTS assay for re-activators of p53 using a Luc reporter: Hit Validation with no p53 Expressed; details: p53-null cells, luciferase reporter counter-screen; series mostly up to 46.1 µM; activity change, positive = activation: at the top concentration; also: 0% is about no effect
Summary of the method: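 Without p53 expression, cells (1000/well, Opti-MEM + 10% FBS) were exposed 24 h at 37 deg C to compounds in a 1:5 series from 10 mM stock (top 46.1 µM in well). Luminescent signal read 10 min after Amplite addition; actives flag unspecific activation.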

SMILES | activity change, positive = activation
Cc1c(/C(O)=C2/C(=O)C(=O)N(Cc3cccnc3)C2c2cccs2)cnn1-c1ccccc1 (stereo not given) | -12.3% (inactive)
CCc1nnc(NC(=O)CCC(=O)Nc2ccccc2)s1 | 6.24% (inactive)
Cc1ccc2cc(C#N)c(NCc3ccco3)nc2c1 | -25.2% (inactive)
COc1cccc(Oc2ccc(N)cn2)c1 | -16.6% (inactive)
Cc1cc(C)cc(NC(=O)CSc2nnc(-c3ccccc3C)o2)c1 | -19.1% (inactive)
COCCCN(C(C)=O)c1nc(-c2ccc(OC)cc2)cs1 | 12.8% (inactive)
Cc1csc(NC(=O)CSc2nnc(-c3cccs3)n2C)n1 | -34.1% (inactive)
Fc1ccccc1OCCSc1nnnn1-c1ccccc1 | 40.7% (inactive)
O=C(NNC(=O)c1cc(-c2ccccc2)nn1-c1ccccc1)c1ccccc1 | -31.2% (inactive)
C/C(=N\NC(=O)c1ccc(F)cc1)c1ccccn1 | 11.7% (inactive)
COc1ccc(N2C(=O)CC(Cc3ccc(Br)cc3)C2=O)cc1 (stereo not given) | -57.2% (inactive)
Cc1ccc(NC(=O)/C=C/c2ccc([N+](=O)[O-])s2)c(C)c1 | -74.5% (inactive)
CCN1CCN(Cc2ccc(NC(=O)Nc3ccccc3)cc2)CC1 | -19.7% (inactive)
COc1ccc(-n2cnc3cc(C(=O)N4CCOCC4)ccc32)cc1 | 34.4% (inactive)
COCCN(Cc1cn[nH]c1-c1ccc2cc(OC)ccc2c1)C(C)C | -2.86% (inactive)
COCCCNC(=O)Nc1ccc(Br)cc1Cl | -16.6% (inactive)
CCOc1ccc(-c2nnc(SCC(=O)N3CCNC3=O)o2)cc1 | 12.5% (inactive)
COc1ccc(-c2nsc3c(N4CCCC4)ncnc23)cc1 | -13.9% (inactive)
CCC(=O)c1ccc(OC(=O)Cc2ccc(OC)cc2)cc1 | -69% (inactive)
O=C(NC(=S)Nc1cccc(O)c1)C1CCCCC1 | 20.3% (inactive)
